In PubChem BioAssay AID1445 (SRMLSC, 2008):
Hit rate of the full screen: of about 220,000 compounds, about 910 (0.41%) were called active.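 The calls were made as follows: active = primary inhibition above the hit cutoff, then over 50% inhibition at one or more dose response concentrations (cut at about 23% in these data, passing the limit was not always enough); inconclusive = conflicting primary data, or primary hits not chosen for dose response; inactive = low primary inhibition, or under 50% at every dose.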 The sample as a whole holds a higher share of actives than the screen did. Entries with a potency or affinity are not part of this list.

The compounds below were run against Aminopeptidase N (Plasmodium falciparum (isolate 3D7)) (UniProt O96935) (assay: malaria alanyl aminopeptidase activity blockers – biochemical, fluorogenic H-Leu-NHMec substrate, 1536-well (AID 1445;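 also: plate controls were DMSO full reaction for no effect and no enzyme background for full effect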)). Conditions: recombinant M1AAP, H-Leu-NHMec fluorogenic kinetic assay; at 30 µM, active compounds read high unless noted.
Sequence of Aminopeptidase N (Plasmodium falciparum (isolate 3D7)) (O96935 whole entry, looked up): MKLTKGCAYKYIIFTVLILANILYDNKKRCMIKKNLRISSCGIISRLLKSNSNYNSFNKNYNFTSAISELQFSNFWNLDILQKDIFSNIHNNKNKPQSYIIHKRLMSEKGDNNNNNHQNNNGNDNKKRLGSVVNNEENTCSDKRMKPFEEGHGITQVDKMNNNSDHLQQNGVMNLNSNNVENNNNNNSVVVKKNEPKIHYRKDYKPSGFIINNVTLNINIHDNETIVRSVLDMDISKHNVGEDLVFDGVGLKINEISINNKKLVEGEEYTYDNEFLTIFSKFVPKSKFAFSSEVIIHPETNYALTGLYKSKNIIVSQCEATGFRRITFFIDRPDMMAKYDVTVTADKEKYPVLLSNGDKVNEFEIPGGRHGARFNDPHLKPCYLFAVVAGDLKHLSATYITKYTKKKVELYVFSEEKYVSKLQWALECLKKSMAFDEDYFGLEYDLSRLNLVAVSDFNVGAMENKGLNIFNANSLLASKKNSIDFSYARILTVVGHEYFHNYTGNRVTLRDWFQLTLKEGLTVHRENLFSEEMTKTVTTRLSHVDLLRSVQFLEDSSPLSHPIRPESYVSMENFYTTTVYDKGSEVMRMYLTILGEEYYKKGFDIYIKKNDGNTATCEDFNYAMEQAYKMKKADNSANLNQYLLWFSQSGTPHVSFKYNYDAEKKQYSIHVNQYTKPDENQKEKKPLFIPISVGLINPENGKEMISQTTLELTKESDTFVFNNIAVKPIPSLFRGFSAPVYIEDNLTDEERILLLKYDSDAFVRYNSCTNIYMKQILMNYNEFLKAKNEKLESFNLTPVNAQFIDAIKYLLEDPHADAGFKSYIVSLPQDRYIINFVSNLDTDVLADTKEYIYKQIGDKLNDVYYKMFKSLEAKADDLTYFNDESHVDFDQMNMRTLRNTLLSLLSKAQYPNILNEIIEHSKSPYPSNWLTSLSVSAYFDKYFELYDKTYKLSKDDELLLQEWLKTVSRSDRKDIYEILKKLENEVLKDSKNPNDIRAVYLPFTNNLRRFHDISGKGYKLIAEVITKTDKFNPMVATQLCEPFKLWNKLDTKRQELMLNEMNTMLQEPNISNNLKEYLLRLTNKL

inhibition, inactive:
CSc1cc(-c2ccccc2)n(C)c(=O)c1C#N 3.47%
COc1ccc(/C=C/C(=O)NCc2cnn(C)c2C)cc1COc1ccc(Br)cc1 -0.2%
N#C/C(=C\c1ccc(-c2cccc(Cl)c2)o1)C(=O)Nc1cccc2cccnc12 -0.58%
CC1=CN2C(=N)/C(=C/c3ccc(C)o3)C(=O)N=C2S1 20.6%
Cc1ccc(S(=O)(=O)N(C)C)cc1NC(=O)c1sccc1Cl 0.57%
COc1ccc(N2CCN(Cc3cc(=O)oc4cc(-c5ccccc5)c(O)cc34)CC2)cc1 -0.12%
Fc1cccc(/C=N/Nc2ncnc3nc[nH]c23)c1 17.8%
Cc1oc2cc([N+](=O)[O-])c(O)c([N+](=O)[O-])c2c1C(=O)c1ccc(Cl)cc1 16.5%
COCCNc1cc(C)c(C#N)c2nc3ccccc3n12 -4.32%
C#CCOCCOCCOCCNc1nc(N2CCOCC2)nc(N2CCN(C(=O)[C@H]([C@@H](C)CC)n3cc(CCCCN)nn3)CC2)n1 0.08%
CCCCN(C)Cc1c(O)ccc2c(-c3ccccc3)cc(=O)oc12 3.86%
CCCn1c(N2CCN(C)CC2)nc2c1c(=O)[nH]c(=O)n2C -4.63%
CCOC(=O)C(Cc1c[nH]c2ccccc12)NC(=O)c1ccco1 (configuration not stated) -3.49%
COC(=O)c1c[nH]n2c(=O)c(Cl)c(C)nc12 0.19%
COC(=O)c1ccc(NC(=O)C2CC2)o1 -0.61%
Cc1ccc(CNC(=O)CSc2nc3ccsc3c(=O)n2Cc2ccc(C(=O)O)cc2)cc1 33.8%
CC(C)OCCCNC(=O)c1ccc2c(=O)n(Cc3ccc4c(c3)OCO4)c(=S)[nH]c2c1 -0.14%
C=CCn1c(-c2ccc(F)cc2)n[nH]c1=S 4.9%
CC(NC(=O)c1cc(-c2ccc3c(c2)OCO3)nc2ccccc12)C(C)(C)C (configuration not stated) 3.57%
Cc1sc2ncnc(SCc3ccc(C(=O)O)cc3)c2c1C 8.46%
CC(=O)Nc1ccc2nc(-c3ccncc3)[nH]c2c1 10.3%
O=C(O)CC/C(=C\c1ccc(Cl)c([N+](=O)[O-])c1)c1nc2ccccc2s1 15.7%
CNC(=O)Nc1cccc(-c2ccnc(C)n2)c1 0.72%
Cc1csc(Nc2ccccc2)[n+]1C -12.3%
CC1CCN(CC(=O)Nc2cccc([N+](=O)[O-])c2)CC1 -0.43%
CN(Cc1c(O)ccc2c1oc(=O)c1ccccc12)C1CCCCC1 5.6%
CCSc1nc(-c2ccccc2)c(C#N)c(=O)[nH]1 -8.26%
COc1ccc(OC)c(S(=O)(=O)N2CCC(C(=O)NCc3ccccc3OC)CC2)c1 3.04%
CN1C(=O)c2ccc(C(=O)NCc3ccccc3)cc2C1=O 5.4%
COc1ccccc1N1CCN(S(=O)(=O)CC23CCC(CC2=O)C3(C)C)CC1 (configuration not stated) -1.74%
CCC(=O)c1c(NC(C)C)cc(C)oc1=O 2.35%
CCOC(=O)NC(=O)/C(C=Nc1ccc(Cl)cc1)=C(\C)O 10.5%
CCCc1cc(=O)oc2c(C)c(O)c(CN3CCCCC3)cc12 -4.01%
Cc1ccccc1OCC(=O)Nc1ccc2oc(=O)ccc2c1 16.6%
Cc1ccc(CSC2=Nc3ccccc3C3=NC(CCC(=O)NCc4ccco4)C(=O)N23)cc1 (configuration not stated) 14.5%
CC1CCc2c(sc3nc(CSc4n[nH]c(N)n4)[nH]c(=O)c23)C1 (configuration not stated) -10.6%
Cc1ccc(SCCC(=O)Nc2ccccc2C(=O)N2CCOCC2)cc1 -3.27%
Cc1ccnc(NC(=O)CCCOc2ccc(Cl)cc2C)c1 -1.52%
CC(C)Oc1cccc(C(=O)C2CCCN(Cc3cnn(C(C)C)c3)C2)c1 (configuration not stated) 3.98%
CN(C)c1oc(-c2ccccc2)nc1C#N 11%
O=C(NCc1ccc(Cl)cc1)C1CCN(S(=O)(=O)c2ccccc2)CC1 11.8%
Cc1ccc(C(NC(=O)N2CCN(C)CC2)C(Cl)Cl)cc1F (configuration not stated) 0.01%
Cc1ccccc1Cn1ccc(NC(=O)c2onc(C)c2Cl)n1 2.73%
N#Cc1cc2c(nc1SCc1ccccc1)CCCC2 5.77%
CC(C)CN(Cc1c(O)ccc2c3c(c(=O)oc12)CCC3)CC(C)C 34.7%
COc1ccc(-n2cnnc2SCC(=O)Nc2cc(S(=O)(=O)N3CCCCC3)ccc2C)cc1 3.33%
Cc1cc(OCc2nn[nH]n2)c2c(C)c(CC(=O)O)c(=O)oc2c1 0.25%
O=C(N/N=C/c1cc(Cl)cc([N+](=O)[O-])c1O)C1CC1 29.8%
Cc1nc(CC(=O)Nc2nc(C(C)(C)C)cs2)cs1 13.3%
O=C(c1cccnc1)N1CCN(c2ccc([N+](=O)[O-])cc2Cl)CC1 7.28%
O=C(Nc1ccc(N2CCN(C(=O)c3ccc(Cl)cc3)CC2)cc1)c1cccnc1 3.47%
COC(=O)c1ccc(S(=O)(=O)N2CCCN(Cc3ccccc3)CC2)n1C -2.02%
CCOc1ccccc1NC(=S)N1CCCc2ccccc21 2.13%
COc1ccccc1N1CCN(C(=O)c2ccc3nc[nH]c3c2)CC1 4.75%
COc1ccc(/C=N/NC(=O)CC(=O)N/N=C/c2ccc(OC)cc2)cc1 5.03%
Cc1ccc2c(CNCc3ccco3)cc(=O)oc2c1 7.2%
COc1ccc(/C=C/C(=O)NC(=S)NNC(=O)c2cccnc2)cc1 -8.48%
NC(=S)N/N=C/c1ccc(-c2ccc([N+](=O)[O-])cc2)o1 -0.83%
C=CCOc1ccc2ccccc2c1CNc1ncn[nH]1 0.63%
CP(C)(=O)CCP(=O)(c1ccccc1)c1ccccc1 2.48%
COc1cc(/C=C2\SC(=O)N(Cc3ccc(Cl)cc3)C2=O)cc([N+](=O)[O-])c1O 29.4%
O=C(CCC(=O)N(CC(=O)NC1CCCC1)Cc1ccc2c(c1)OCO2)Nc1nccs1 12.3%
COc1ccc(OC)c(C(C)NC(=O)c2ccc(Br)cc2)c1 (configuration not stated) 6.29%
O=C(CCN1CCOCC1)NNC(=O)/C(=C/c1ccccc1)NC(=O)c1ccccc1 5.04%
Cc1ccc(N2C(=S)NC3c4ccccc4OC2(C)C3C(=O)N(C)C)cc1 (configuration not stated) 2.84%
O=S(=O)(Nc1ccncc1Cl)c1cc(Cl)ccc1Cl 4.72%
Cc1ccc(NC(=O)N2CCC(C(=O)NCc3ccc(F)cc3)CC2)cc1 10.1%
CCc1nc2sc3c(c2c(=O)n1N)CC(C)(C)OC3 -0.3%
C=CCc1c(C)nc2c(C)cccc2c1SC(=N)N 1.57%
O=C(O)C1C2C=CC(C2)C1C(=O)NCc1ccccn1 (configuration not stated) -0.69%
COc1ccc(NC(=O)c2oc3ccccc3c2NC(=O)C(C)(C)C)cc1 6.73%
C=CCN(C#N)c1nc(OC)nc(N2CCCC2)n1 -0.65%
CCc1nc(NCc2ccco2)c2oc3ccccc3c2n1 2.95%
CCCC(=O)Nc1c(-c2cccs2)c(=O)c2ccccc2n1CC 3.31%
Cc1ccc(CN2CCN(C(=O)C3CCCO3)CC2)cc1 (configuration not stated) -1.62%
COc1ccc(C(=O)/C(C#N)=N/Nc2ccc([N+](=O)[O-])cc2)cc1 3.64%
CCNC(=S)N(CCc1ccc(S(N)(=O)=O)cc1)C1CC(=O)N(c2ccccc2)C1=O (configuration not stated) 2.82%
CCOc1ccc(C(Nc2cccnc2)c2cc(Cl)c3cccnc3c2O)cc1 (configuration not stated) -6.83%
CC(=O)c1sc(NC(=O)CCCOc2ccc(Cl)cc2)nc1C -3.27%
C[N+]1(CCCOC(=O)C2(c3ccccc3)CCCC2)CCOCC1 12.4%
O=c1[nH]c(N2CCOCC2)nc2c1CCCC2 15.6%
COc1ccc(/C=C/C(=O)NCC2COc3ccccc3O2)c(OC)c1 (configuration not stated) 6.8%
COc1ccccc1C(=O)N1CCN(Cc2cn[nH]c2-c2ccc(F)cc2F)CC1 3.76%
COc1cccc(N2CC(O)Cn3c2nc2c3c(=O)n(CCCc3ccccc3)c(=O)n2C)c1 (configuration not stated) 2.82%
CC(C)CC(C(=O)NC(=O)NCc1ccccc1)N1C(=O)c2ccccc2C1=O (configuration not stated) 7.55%
CN(C)CCNC(=O)CN1C(=O)COc2ccc(C(C)(C)C)cc21 0.77%
O=C(CSc1nnc(CCc2nc3ccccc3[nH]2)n1-c1ccccc1)NCc1ccccc1 -1.21%
CN(C(=O)c1c[nH]c(=O)cc1C(F)(F)F)c1ccc(Cl)c(Cl)c1 -1.25%
COc1cc2c(cc1OC)C(c1cccs1)NCC2 (configuration not stated) 0.84%
COc1ccc(OC)c(S(=O)(=O)N2CCC(C(=O)NCCc3ccc(OC)c(OC)c3)CC2)c1 -4.37%
S=c1[nH]c(-c2ccccc2)cn1/N=C/c1cccnc1 1.39%
COc1c(C)cc(C(=O)C2CCCN(C(=O)c3cccc(F)c3)C2)cc1C (configuration not stated) 0.9%
COC(=O)C(C(C)=O)C1=C/C(=N\S(=O)(=O)c2ccc(C)cc2)c2ccccc2C1=O (configuration not stated) 12.9%
O=C(O)c1c2c(nc3ccc(S(=O)(=O)N4CCC(C(=O)NC5CCCCCC5)CC4)cc13)CCCC2 23.1%

inhibition, active:
O=c1c(-c2ccc3c(c2)OCCO3)c(C(F)(F)F)oc2cc(O)cc(O)c12 24.6%
COc1ccc(OC)c(-n2c(SCC(=O)NCc3ccco3)nnc2-c2c[nH]c3ccccc23)c1 24.5%
Cc1ccc(-c2c(C#N)c(N)n3c(nc4ccccc43)c2C#N)cc1 25.5%
